Screens (PubChem)
TDP1 cell CPT – qHTS for Inhibitors of human tyrosyl-DNA phosphodiesterase 1 (TDP1): qHTS in cells in presence of CPT. chicken DT40 Tdp1-/-;hTDP1 cells + 20 nM CPT, ATP luminescence, 48 h. Potency, µM (doses to about 46.2 µM), actives largely listed as inhibitors. actives 12% (n = 420,000). AID 686979, 2013; further: nearly all actives have a fitted effect of over 55% in size
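Cell growth measured by CellTiter-Glo luminescence after a minimum 48 h, 37 C compound exposure with 20 nM CPT in Tdp1-knockout DT40 cells stably expressing hTDP1, seeded 400/well; qHTS titration format.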
ClpP mod – qHTS Assay for Activators of ClpP; Potency, µM (series often up to 57.5 µM); ATP-dependent Clp protease proteolytic subunit (Bacillus subtilis (strain 168)), P80244; AID 651965, 2013; purified B. subtilis ClpP, FRET peptide cleavage, 20 min; actives 1.9% (n = 340,000); active means well fitted falling curve with a large enough effect; inconclusive means small, poorly fitted or top-dose-only effect; inactive means no such curve, though single readings can be large or run the other way; further: the source files actives as falling curves though it sought activators and does not explain the sign; nearly all actives have a fitted effect of over 65% in size
Target sequence (P80244 whole entry, looked up): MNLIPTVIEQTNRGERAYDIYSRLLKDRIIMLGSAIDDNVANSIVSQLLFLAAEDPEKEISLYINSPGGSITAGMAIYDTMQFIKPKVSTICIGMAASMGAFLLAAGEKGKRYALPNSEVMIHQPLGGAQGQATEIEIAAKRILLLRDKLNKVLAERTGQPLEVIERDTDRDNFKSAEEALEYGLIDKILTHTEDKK
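FRET quenching reversal measured ClpP activation: 10 microg/mL B. subtilis ClpP at pH 8 with the FRET-FV decapeptide, read at 430 nm after 320 nm excitation. The 20-min minus 0-min signal was scaled between DMSO/no-enzyme wells and ADEP (5.8 microM final).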
TDP1 inh – qHTS Assay for Inhibitors of Tyrosyl-DNA Phosphodiesterase (TDP1). AID 485290, 2010. actives 0.28% (n = 350,000). Potency, µM (top dose mostly 130 µM), most hits filed as inhibitors. recombinant TDP1, AlphaScreen DNA substrate cleavage; further: nearly all actives have a fitted effect of over 40% in size
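AlphaScreen read-out: signal falls as enzyme removes the 3' tyrosine-FITC from a 5'-biotinylated DNA oligo (15 nM, 5 min, RT). Enzyme was E. coli-made recombinant Tdp1 at 1 nM, exposed to compound for 15 min beforehand; beads 10 ug/ml, 10 min.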
TDP1 cell noCPT – qHTS for Inhibitors of human tyrosyl-DNA phosphodiesterase 1 (TDP1): qHTS in cells in absence of CPT. AID 686978, 2013. Potency, µM (doses to about 46.2 µM), usual class: inhibitors. actives 15% (n = 420,000). DT40 Tdp1-/- hTDP1 cells, no CPT, ATP luminescence, 48 h; further: nearly all actives have a fitted effect of over 55% in size
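No-CPT arm: Tdp1-/-;hTDP1 DT40 cells (400/well) plus compounds, incubated ≥48 hr at 37 °C. Readout CellTiter-Glo luminescence.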
Large screens that a line does not name were inactive. The list is not random: actives were taken first. Their share in the collection is about 17%. Unless noted, the call rests on the fitted dose curve; in most records, active means well fitted curve in the direction sought with a large enough effect; inconclusive means small, poorly fitted or top-dose-only effect, or another doubt; inactive means no such curve, though single readings can be large; an effect the other way counts as inactive or inconclusive.

CCc1ccc2[nH]c(=O)c(CN(CCCN3CCOCC3)C(=O)Nc3cccc(Cl)c3)cc2c1	TDP1 cell CPT inconclusive, ClpP mod inconclusive, TDP1 cell noCPT 15µM
COc1ccc(-c2nc(C(=O)NCCCN3CCOCC3)cc3c2[nH]c2ccccc23)cc1OC	TDP1 cell CPT 13µM, TDP1 cell noCPT 3.7µM (no result: TDP1 inh)
CCOC(=O)C1(C)CCN1C(=O)c1ccccc1OC (configuration not stated)	none (no result: TDP1 inh)
COc1ccc(C2=CC(c3ccc(F)cc3)n3nnnc3N2)cc1 (configuration not stated)	TDP1 cell CPT inconclusive, ClpP mod inconclusive, TDP1 cell noCPT 18µM
Cc1ccc(NC(=O)Cn2ncc3c4ccccc4n(Cc4ccccc4)c3c2=O)cc1Cl	TDP1 cell CPT inconclusive, TDP1 cell noCPT inconclusive
CCn1c(=O)c2cc(C(=O)NCCCOC)sc2c2ccccc21	TDP1 cell CPT 18µM, TDP1 cell noCPT 10µM
CCNc1ncc2nc(-c3ccc(Cl)cc3)c(=O)n(CCC#N)c2n1	none (no result: ClpP mod, TDP1 inh)
Cc1onc(-c2ccccc2)c1C(=O)Nc1ccccc1NC(=O)c1c(-c2ccccc2)noc1C	TDP1 cell CPT 15µM, TDP1 cell noCPT 18µM
CCCOc1ccc(CN(C(=O)c2cccc(OC)c2)C2CCS(=O)(=O)C2)cc1 (configuration not stated)	none (no result: ClpP mod)
CC(C)(C)OC(=O)N[C@@H](Cc1ccccc1)c1nnc(SCC(N)=O)o1	none
COc1ccc(CC(N)c2csc(Nc3nccc(C(F)(F)F)n3)n2)cc1 (configuration not stated)	TDP1 cell CPT inconclusive, TDP1 cell noCPT inconclusive (no result: TDP1 inh)
CC(C)c1ccc(C2=CC(c3ccc(C(C)C)cc3)n3nnnc3N2)cc1 (configuration not stated)	TDP1 cell CPT 15µM, TDP1 cell noCPT 15µM
COc1ccc2c(c1)n([O-])c1c([n+]2=O)CCC1	none (no result: TDP1 inh)
CCc1cccc(CC)c1NC(=O)CSc1nnc(C2CC2)n1C	none (no result: ClpP mod)
Cc1ccc(S(=O)(=O)Nc2cccc(-c3cn4cccc(C)c4n3)c2)c(C)c1	TDP1 cell CPT inconclusive, TDP1 cell noCPT inconclusive (no result: TDP1 inh)
CS(=O)(=O)c1ccc2nc(NC(=O)C3CC3)sc2c1	none (no result: TDP1 inh)
O=C(CSc1nccc(=O)[nH]1)NCc1ccco1	TDP1 inh 14µM
CCOC(=O)c1sc2ncn(CC(=O)Nc3ccc(OCC)cc3)c(=O)c2c1C	none
O=C(OC1CCCCC1=O)c1cc(Cl)ccc1[N+](=O)[O-] (configuration not stated)	none (no result: ClpP mod)
COCC(=O)N1CCC(Oc2ccc(C(=O)N3CCCCCCC3)cc2)CC1	TDP1 cell CPT inconclusive, TDP1 cell noCPT 13µM
CCOC(=O)c1ccccc1NC(=O)Cn1c(=O)n(CCCC(=O)NCc2ccc3c(c2)OCO3)c(=O)c2ccccc21	none
Cc1cc(NC(=O)c2cccnc2)ccc1NC(=O)c1cc2ccccc2o1	TDP1 cell CPT 13µM, TDP1 cell noCPT 10.3µM
O=c1[nH]cnc2sc(-c3ccccc3)cc12	ClpP mod 31.6µM
CCOC(=O)Cc1ccc(NC(=O)N2CC(CC)Oc3ccccc32)cc1 (configuration not stated)	TDP1 cell CPT 16µM, TDP1 cell noCPT inconclusive
O=C(CN1C(=O)c2cccnc2Oc2ccc(Cl)cc21)Nc1ccccc1F	TDP1 cell CPT inconclusive, TDP1 cell noCPT 18µM (no result: TDP1 inh)
CCCCCc1ccc(OCCCC[n+]2cccc(C)c2)c(CCCCC)c1	TDP1 cell CPT 2.31µM, TDP1 cell noCPT 1.16µM (no result: ClpP mod, TDP1 inh)
CCCCNC(=O)c1cn(CC)c2cc(N3CCN(C)CC3)c(F)cc2c1=O	none
N#Cc1ccc(-c2ccc(OCC3CNC(=O)O3)cc2)cc1 (configuration not stated)	TDP1 cell CPT 8.2µM, TDP1 cell noCPT 13µM
COC(=O)c1ccccc1NC(=O)C1CCCN(c2ncnc3onc(C)c23)C1 (configuration not stated)	TDP1 cell CPT inconclusive, TDP1 cell noCPT inconclusive
O=c1[nH]nnc2cc(Cl)ccc12	none (no result: TDP1 inh)
CCc1ccccc1N1C(=O)N(CC(=O)c2ccc(OC)cc2)c2ccccc2S1(=O)=O	none
COc1cc(CCC(C)=O)ccc1OC(=O)c1c(F)cccc1Cl	TDP1 cell noCPT inconclusive (no result: ClpP mod)
